# From the supplement of paper PMC11732987, “Enantioselective OTUD7B fragment discovery through chemoproteomics screening and high-throughput optimisation” (Communications Chemistry, 2025)
# Unmarked numbers belong to inactive results.
# What was measured:
# Test in all cases: log2 ratio of Biotin-Ahx-Ub-VS probe labelling (fragment/DMSO); higher = less target engagement (more negative = stronger competition), active = hit call of the paper (q ≤ 0.05, log2 ratio ≤ -1)
# Settings in all cases: compound concentration: 200 uM; treatment time: 3 h
# OTUD6B = molecular target: T1, OTUD6B (UniProt Q8N6M0)
# T1 sequence (whole entry): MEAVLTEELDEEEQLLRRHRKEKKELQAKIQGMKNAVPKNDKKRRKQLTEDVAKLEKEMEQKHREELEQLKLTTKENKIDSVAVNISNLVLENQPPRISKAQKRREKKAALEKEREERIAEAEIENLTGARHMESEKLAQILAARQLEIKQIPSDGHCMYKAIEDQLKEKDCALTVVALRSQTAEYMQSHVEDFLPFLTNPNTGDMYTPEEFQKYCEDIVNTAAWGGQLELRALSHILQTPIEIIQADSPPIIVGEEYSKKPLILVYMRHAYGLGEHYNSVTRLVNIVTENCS
# How it was run: (§1)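 Fragment (200 µM) or vehicle was incubated for 3 h with triplicate HEK293T lysate samples of 495 µg, which were then treated with Biotin-Ahx-Ub-VS at 0.5 µM final for 1 h. Labelled DUBs were enriched on NeutrAvidin, digested with LysC and trypsin, and analysed by diaPASEF LC-MS/MS. Values are average log2 fragment/vehicle ratios from an unpaired t-test on global-median-normalised Spectronaut label-free quantities, using proteins with ≥2 unique peptides.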
# OTUD7B = molecular target: T2, OTUD7B (UniProt Q6GQQ9)
# T2 sequence (whole entry): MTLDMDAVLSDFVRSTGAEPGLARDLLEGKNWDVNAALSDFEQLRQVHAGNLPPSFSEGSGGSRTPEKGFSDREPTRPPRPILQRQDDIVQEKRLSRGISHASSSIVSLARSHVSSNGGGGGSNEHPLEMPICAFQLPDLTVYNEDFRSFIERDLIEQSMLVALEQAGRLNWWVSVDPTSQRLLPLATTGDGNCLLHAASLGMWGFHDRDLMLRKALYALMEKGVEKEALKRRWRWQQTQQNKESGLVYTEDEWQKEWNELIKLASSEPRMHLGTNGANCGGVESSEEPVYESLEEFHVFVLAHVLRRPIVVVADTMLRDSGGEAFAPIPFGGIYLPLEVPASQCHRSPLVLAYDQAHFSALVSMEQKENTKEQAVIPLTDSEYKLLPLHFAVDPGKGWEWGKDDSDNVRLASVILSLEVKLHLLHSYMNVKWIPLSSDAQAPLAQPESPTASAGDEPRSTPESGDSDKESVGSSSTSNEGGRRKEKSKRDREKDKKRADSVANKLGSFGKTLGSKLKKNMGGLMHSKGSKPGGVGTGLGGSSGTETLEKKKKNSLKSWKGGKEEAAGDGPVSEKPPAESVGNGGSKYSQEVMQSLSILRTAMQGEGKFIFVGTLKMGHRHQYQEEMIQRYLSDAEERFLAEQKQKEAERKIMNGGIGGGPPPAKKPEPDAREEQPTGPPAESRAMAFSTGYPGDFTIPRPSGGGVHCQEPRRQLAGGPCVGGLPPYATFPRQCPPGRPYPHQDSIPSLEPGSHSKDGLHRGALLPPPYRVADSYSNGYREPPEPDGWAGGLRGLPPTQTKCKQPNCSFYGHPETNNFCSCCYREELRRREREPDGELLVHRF
# How it was run: as §1
# PRPF8 = PRPF8 (UniProt Q6P2Q9)
# How it was run: as §1
# PSMD7 = molecular target: T3, PSMD7 (UniProt P51665)
# T3 sequence (whole entry): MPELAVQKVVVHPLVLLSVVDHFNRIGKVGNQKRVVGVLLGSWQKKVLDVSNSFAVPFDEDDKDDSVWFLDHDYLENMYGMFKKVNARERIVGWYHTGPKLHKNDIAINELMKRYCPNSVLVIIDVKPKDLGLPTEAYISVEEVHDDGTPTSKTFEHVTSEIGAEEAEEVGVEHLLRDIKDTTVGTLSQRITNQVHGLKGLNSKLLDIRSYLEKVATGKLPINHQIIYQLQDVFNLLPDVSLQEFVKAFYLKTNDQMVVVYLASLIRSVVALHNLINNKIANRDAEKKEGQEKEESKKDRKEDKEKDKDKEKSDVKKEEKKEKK
# How it was run: as §1
# UCHL1 = UCHL1 (UniProt P09936)
# How it was run: as §1
# UCHL3 = molecular target: T4, UCHL3 (UniProt P15374)
# T4 sequence (whole entry): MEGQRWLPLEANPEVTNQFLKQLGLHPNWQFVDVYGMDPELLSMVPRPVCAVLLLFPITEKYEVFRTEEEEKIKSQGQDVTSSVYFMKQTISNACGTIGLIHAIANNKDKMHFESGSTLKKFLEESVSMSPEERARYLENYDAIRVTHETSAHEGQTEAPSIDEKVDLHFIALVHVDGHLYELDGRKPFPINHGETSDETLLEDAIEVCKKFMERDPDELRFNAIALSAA
# How it was run: as §1
# UCHL5 = molecular target: T5, UCHL5 (UniProt Q9Y5K5)
# T5 sequence (whole entry): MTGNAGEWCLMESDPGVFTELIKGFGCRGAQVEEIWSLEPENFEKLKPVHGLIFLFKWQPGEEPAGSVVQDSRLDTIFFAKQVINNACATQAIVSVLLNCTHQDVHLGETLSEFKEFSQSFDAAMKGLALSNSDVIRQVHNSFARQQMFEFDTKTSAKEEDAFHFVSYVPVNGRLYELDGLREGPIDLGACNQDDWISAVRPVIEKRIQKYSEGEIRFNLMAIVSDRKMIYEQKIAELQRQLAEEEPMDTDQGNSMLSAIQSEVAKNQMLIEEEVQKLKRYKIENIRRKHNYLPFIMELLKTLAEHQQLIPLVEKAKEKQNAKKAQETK
# How it was run: as §1
# USP10 = USP10 (UniProt Q14694)
# How it was run: as §1
# USP15 = molecular target: T6, USP15 (UniProt Q9Y4E8)
# T6 sequence (whole entry): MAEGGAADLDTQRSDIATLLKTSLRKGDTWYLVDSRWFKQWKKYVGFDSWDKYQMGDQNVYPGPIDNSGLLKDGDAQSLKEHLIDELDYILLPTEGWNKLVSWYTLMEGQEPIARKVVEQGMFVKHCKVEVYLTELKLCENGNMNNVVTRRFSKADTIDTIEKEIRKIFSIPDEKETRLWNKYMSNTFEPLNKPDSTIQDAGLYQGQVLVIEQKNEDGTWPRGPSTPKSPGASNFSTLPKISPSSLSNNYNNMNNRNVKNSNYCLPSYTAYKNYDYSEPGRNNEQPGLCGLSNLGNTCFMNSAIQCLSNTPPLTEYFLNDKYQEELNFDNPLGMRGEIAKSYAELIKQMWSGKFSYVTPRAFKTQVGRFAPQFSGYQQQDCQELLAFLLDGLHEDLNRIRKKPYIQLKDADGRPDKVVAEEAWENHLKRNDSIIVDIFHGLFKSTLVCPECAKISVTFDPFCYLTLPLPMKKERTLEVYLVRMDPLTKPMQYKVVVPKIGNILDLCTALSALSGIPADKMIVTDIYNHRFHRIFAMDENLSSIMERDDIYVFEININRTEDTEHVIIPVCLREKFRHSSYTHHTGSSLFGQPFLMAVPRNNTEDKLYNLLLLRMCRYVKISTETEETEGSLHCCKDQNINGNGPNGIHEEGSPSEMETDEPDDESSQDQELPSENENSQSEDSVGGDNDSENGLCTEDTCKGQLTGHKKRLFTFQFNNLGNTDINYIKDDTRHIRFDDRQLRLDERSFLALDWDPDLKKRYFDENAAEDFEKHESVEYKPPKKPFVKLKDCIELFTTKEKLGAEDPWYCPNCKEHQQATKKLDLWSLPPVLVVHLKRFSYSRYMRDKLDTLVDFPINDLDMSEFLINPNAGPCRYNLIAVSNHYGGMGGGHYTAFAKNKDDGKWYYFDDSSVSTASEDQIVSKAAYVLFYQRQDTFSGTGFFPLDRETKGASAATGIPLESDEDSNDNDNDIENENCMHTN
# How it was run: as §1
# USP16 = USP16 (UniProt Q9Y5T5)
# How it was run: as §1
# Chain of USP10 (Q14694 whole entry): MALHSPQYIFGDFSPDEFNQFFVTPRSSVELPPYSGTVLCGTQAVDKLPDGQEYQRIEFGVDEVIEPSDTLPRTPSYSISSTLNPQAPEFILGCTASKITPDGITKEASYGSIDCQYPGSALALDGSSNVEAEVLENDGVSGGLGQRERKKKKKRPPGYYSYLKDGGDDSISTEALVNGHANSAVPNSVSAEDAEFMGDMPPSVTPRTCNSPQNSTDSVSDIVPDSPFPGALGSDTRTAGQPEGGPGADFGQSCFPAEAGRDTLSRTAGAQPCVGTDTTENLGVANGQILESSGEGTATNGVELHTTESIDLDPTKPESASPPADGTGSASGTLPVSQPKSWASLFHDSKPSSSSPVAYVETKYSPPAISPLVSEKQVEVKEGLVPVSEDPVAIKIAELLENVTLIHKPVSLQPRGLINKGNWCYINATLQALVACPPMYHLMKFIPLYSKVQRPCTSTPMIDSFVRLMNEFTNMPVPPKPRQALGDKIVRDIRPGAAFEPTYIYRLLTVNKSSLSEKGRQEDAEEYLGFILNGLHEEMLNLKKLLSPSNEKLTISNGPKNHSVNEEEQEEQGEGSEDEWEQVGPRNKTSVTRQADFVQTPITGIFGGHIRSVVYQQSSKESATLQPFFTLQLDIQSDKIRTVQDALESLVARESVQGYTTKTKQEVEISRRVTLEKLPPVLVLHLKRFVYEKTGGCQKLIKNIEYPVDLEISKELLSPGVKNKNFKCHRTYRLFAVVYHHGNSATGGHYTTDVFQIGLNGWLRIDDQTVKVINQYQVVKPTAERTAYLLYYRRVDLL
# Chain of USP16 (Q9Y5T5 whole entry, looked up): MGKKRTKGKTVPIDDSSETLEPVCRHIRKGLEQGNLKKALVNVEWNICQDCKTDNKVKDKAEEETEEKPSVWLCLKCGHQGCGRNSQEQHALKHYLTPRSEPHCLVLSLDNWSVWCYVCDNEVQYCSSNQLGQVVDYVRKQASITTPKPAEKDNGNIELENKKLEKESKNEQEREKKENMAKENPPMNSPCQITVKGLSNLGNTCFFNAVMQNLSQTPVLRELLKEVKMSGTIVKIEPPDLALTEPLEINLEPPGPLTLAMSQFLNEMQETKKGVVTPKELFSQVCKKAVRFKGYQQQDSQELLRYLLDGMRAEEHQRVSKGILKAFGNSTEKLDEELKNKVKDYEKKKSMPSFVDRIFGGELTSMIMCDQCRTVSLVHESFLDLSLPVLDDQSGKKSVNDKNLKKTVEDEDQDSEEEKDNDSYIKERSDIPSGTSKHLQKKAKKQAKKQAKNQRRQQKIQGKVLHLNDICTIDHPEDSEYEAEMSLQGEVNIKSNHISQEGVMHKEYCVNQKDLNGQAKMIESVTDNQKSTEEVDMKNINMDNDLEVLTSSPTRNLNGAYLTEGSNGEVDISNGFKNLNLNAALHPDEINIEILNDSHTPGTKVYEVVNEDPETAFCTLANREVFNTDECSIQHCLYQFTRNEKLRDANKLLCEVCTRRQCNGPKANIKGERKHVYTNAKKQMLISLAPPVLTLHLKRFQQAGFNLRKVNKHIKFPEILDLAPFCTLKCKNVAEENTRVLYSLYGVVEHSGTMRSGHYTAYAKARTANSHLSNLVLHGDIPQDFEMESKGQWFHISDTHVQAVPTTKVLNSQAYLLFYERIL
# Chain of UCHL1 (P09936 whole entry, looked up): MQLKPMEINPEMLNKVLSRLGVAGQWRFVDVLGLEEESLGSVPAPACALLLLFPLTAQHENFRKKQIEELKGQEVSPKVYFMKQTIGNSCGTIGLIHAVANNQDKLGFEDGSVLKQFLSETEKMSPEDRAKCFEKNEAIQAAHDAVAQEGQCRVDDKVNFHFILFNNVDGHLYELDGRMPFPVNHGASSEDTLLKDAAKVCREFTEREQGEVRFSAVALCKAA
structure (smiles),measurement,setting,value
CN1C(=O)c2ccc(NC(=O)CCl)cc2C1=O,log2 ratio of Biotin-Ahx-Ub-VS probe labelling,OTUD6B,-0.407
same,log2 ratio of Biotin-Ahx-Ub-VS probe labelling,OTUD7B,-1.76 (active)
same,log2 ratio of Biotin-Ahx-Ub-VS probe labelling,PRPF8,0.154
same,log2 ratio of Biotin-Ahx-Ub-VS probe labelling,PSMD7,-0.0627
same,log2 ratio of Biotin-Ahx-Ub-VS probe labelling,UCHL1,-1.24 (active)
same,log2 ratio of Biotin-Ahx-Ub-VS probe labelling,UCHL3,0.282
same,log2 ratio of Biotin-Ahx-Ub-VS probe labelling,UCHL5,-0.2
same,log2 ratio of Biotin-Ahx-Ub-VS probe labelling,USP10,-0.0313
same,log2 ratio of Biotin-Ahx-Ub-VS probe labelling,USP15,-0.389
same,log2 ratio of Biotin-Ahx-Ub-VS probe labelling,USP16,-0.455
